Assay outcomes: PubChem BioAssay, National Center for Advancing Translational Sciences (NCATS)
Most compounds without a hit are left out; they make up all but 21% or so of the library.
Pf growth 48h = inhibits P. falciparum growth in the first generation, 48 h; P. falciparum luciferase growth in erythrocytes, 48 h; Potency, µM (top dose mostly 28.7 µM), without a hit: top-dose activity change, negative = inhibition, actives largely listed as inhibitors; hit rate 5.9% among 310,000; AID 504832; further: potency means the concentration at half of the fitted maximal effect; on the % scale 0 is the no-effect control and ±100 the full control effect
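Compounds are pin-transferred into medium, infected erythrocytes (2% hematocrit, 0.1% parasitemia final) are added, and plates sit one parasite generation at 37 C in 5% CO2. Detection reagent is then added and luminescence measured.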
Pf growth 96h = P. falciparum growth inhibition at 96 hours | P. falciparum luciferase reporter growth, 96 h | Potency, µM (top dose mostly 28.7 µM), inactives show at the highest dose activity change, negative = inhibition, actives largely listed as inhibitors | hit rate 6.9% among 320,000 | AID 504834; further: potency means the concentration at half of the fitted maximal effect; on the % scale 0 is the no-effect control and ±100 the full control effect
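Readout is luminescence from an integrated firefly luciferase in P. falciparum. Red cells, 2% hematocrit and 0.05% parasitemia final, were cultured with compound through two parasite generations (96 hours) at 37 C, 5% CO2.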
FBPA Giardia inh = inhibitors of Giardia lamblia fructose-1,6-bisphosphate aldolase | purified Giardia FBPA | Potency, µM (titrated, usually from 59.6 µM), without a hit: at the top dose activity, negative = inhibition, most hits filed as inhibitors | hit rate 0.71% among 290,000 | AID 2451; further: potency means the concentration at half of the fitted maximal effect; on the % scale 0 is the no-effect control and ±100 the full control effect; nearly all actives have a fitted effect of over 55% in size
Target sequence (A8B2U2 whole entry, looked up): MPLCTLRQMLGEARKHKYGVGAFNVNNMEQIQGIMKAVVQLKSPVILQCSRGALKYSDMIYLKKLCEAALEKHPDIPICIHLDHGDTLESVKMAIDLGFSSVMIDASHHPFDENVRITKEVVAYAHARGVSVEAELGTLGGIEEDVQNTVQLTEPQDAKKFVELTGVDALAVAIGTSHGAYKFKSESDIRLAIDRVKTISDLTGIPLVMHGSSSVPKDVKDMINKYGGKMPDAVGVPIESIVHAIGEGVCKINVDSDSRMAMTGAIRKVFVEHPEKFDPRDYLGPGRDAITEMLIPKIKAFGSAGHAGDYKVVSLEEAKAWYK
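40 nM FBPA preincubated 10 min at RT with compound (up to 57.5 uM final), then substrate plus GAPDH/TPI/NAD/arsenate coupling and diaphorase/resazurin added. Fluorescence read after 20 min at RT, 525/598 nm.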
Cycloheximide cs = affects cycloheximide protein synthesis inhibition readout, counter-screen. cell reporter, cycloheximide protein synthesis inhibition counterscreen. max response, %. AID 2314. hit rate 12% among 300,000; in the data active means max response mostly above about 13%, no sharp cut-off; inactive means mostly below about 14%; further: read at 38.3 µM for the half of the compounds with a filed dose; 0% is about no effect
NS1 function inh = influenza NS1 inhibition | Potency, µM (doses to about 46.1 µM), inactives show at the highest dose activity, positive = more growth | hit rate 0.4% among 270,000; calls by dose curve; further: potency means the concentration at half of the fitted maximal effect; actives are rising curves; nearly all actives have a fitted effect of over 50% in size
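S. cerevisiae expressing influenza A NS1, grown in glucose, washed, then diluted 1:100 into pH 6.0 -URA galactose medium with 23 nl compound. Growth recovery read as OD600; NS1-free strain serves as control.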
Shiga inhibitor = inhibitors of Shiga toxin in Vero cells. Vero cells, Shiga toxin protein synthesis inhibition reporter. hit rate 9.2% among 290,000. inhibition, % at 38.7 µM; in the data active means inhibition mostly above about 28%, no sharp cut-off; inactive means mostly below about 43%; further: 0% is about no effect
* = called active by the depositor; i = inactive; ? = inconclusive; · = no result shown; [ ] = dose if it differs, or a comment. Unless noted, the call rests on the fitted dose curve; in most records, active means well fitted curve in the direction sought with a large enough effect; inconclusive means small, poorly fitted or top-dose-only effect, or another doubt; inactive means no such curve, though single readings can be large; an effect the other way counts as inactive or inconclusive.

SMILES | Pf growth 48h | Pf growth 96h | FBPA Giardia inh | Cycloheximide cs | NS1 function inh | Shiga inhibitor
Cc1ccc(S(=O)(=O)/N=c2\sccn2C)cc1 | 11% | 135% | 2% | -4 | 11% | -14
CC(=O)Nc1ccc(S(=O)(=O)NCCC(=O)OCC(=O)NNC(=O)c2ccccc2)cc1 | 17% | 5% | · | · | · | ·
O=C(NCC1CCCN(Cc2cccc(OCCO)c2)C1)c1ccc(F)cc1 (stereo unspecified) | 0% | ? | -1% | -1 | 2% | 32
O=C(NCC1CCCO1)Nc1cc(Cl)cc(Cl)c1 (stereo unspecified) | 16% | -2% | -3% | 6 | -8% | 21
O=C(c1ccc([N+](=O)[O-])o1)N1CCN(c2nc3c(Cl)cccc3s2)CC1 | 1.3µM* | 1µM* | · | · | · | ·
Fc1ccc(Nc2nc(-c3cccnc3)cs2)cc1 | 42% | 39% | 3% | 48* | -10% | 146*
CCCCCN(C(=O)CCC(=O)OCC(=O)N1CCCCC1C)c1c(N)n(CCCC)c(=O)[nH]c1=O (stereo unspecified) | -3% | 8% | 7% | 0 | 5% | -10
c1csc(-c2ccn[nH]2)c1 | 19% | 44% | 2% | 13* | 6% | 72
Cc1ccn2cc(C(=O)Nc3ccccc3N3CCOCC3)nc2c1 | 5% | ? | -20% | 7 | -56% | 4
O=C(NC1CC2CCCC(C1)N2CC(=O)N1CCCc2ccccc21)C1CCCCC1 (stereo unspecified) | -9% | 15µM* | 3% | 1 | -3% | -3
CC(=O)c1cccc(Nc2c3c(nc4ccccc24)CCC3)c1 | ? | 0% | -29% | -2 | 4% | 13
CC(C)Oc1ccc(C(=O)NC2CCS(=O)(=O)C2)cc1 (stereo unspecified) | 19% | -17% | -3% | 6 | 3% | 15
CCn1cc(C(=O)O)c(=O)c2cc(F)c(N3CCN(S(=O)(=O)c4ccc5c(c4)OCCO5)CC3)cc21 | ? | ? | -1% | -1 | · | -13
Cc1ccccc1Cn1c2ccccc2c2cn[nH]c(=O)c21 | ? | 10µM* | -14% | -5 | 14% | -17
O=C(c1ccc(Cl)cc1)c1oc2ccccc2c1CS(=O)c1ccccc1 (stereo unspecified) | ? | ? | 7% | -1 | -1% | -21
CCOc1ccc(NC(=O)C2C(c3ccccc3)C2(Cl)Cl)cc1 (stereo unspecified) | 0% | ? | 4% | 21* | -11% | 42*
Cc1ccc(OCCCC(=O)Nc2nccs2)cc1 | 26% | ? | 3% | 23* | -9% | 42*
CCOc1cc2sc(N3CCC(C(=O)NCCCN4CCCC4=O)CC3)nc2cc1Br | -17% | 190% | -9% | 10 | 1% | 16
COC(=O)N=Nc1c(O)n(Cc2ccccc2)c2ccccc12 | -16% | 3% | -3% | -2 | 2% | 13
Cc1ccc(-c2nc(-c3ccccc3)no2)c(Cl)c1 | · | -17% | 2% | 12 | -13% | 5
C/C=C/Cn1c(SCCCc2ccccc2)nc2c1c(=O)[nH]c(=O)n2C | ? | 0.93µM* | -7% | -2 | -74% | -6
CCC(=O)OC1c2ccccc2C(=O)N1Cc1ccccc1 (stereo unspecified) | · | ? | 3% | -6 | 1% | -13
O=C(NC1CCS(=O)(=O)C1)c1ccc(N2CCCCC2)c([N+](=O)[O-])c1 (stereo unspecified) | -3% | ? | · | -3 | 15% | -7
CN(C(=O)c1ccc(OCC=C(c2ccccc2)c2ccccc2)cc1)c1ccccc1I | · | · | -1% | 3 | · | 14
O=C(Cc1ccccc1)OCC(=O)c1ccccc1 | 0% | 12µM* | · | 30* | 2% | 36
SMILES | Pf growth 48h | Pf growth 96h | FBPA Giardia inh | Cycloheximide cs | NS1 function inh | Shiga inhibitor
CC(C)(O)c1cc(=O)sc2nc3ccccc3n12 | 403% | ? | 0% | 32* | -9% | 70*
Cc1cc(N/N=C/c2ccccc2O)nc(-c2ccccc2O)n1 | ? | 26% | 0% | 25* | -11% | 46*
[N-]=[N+]=CC(=O)COC(=O)c1ccccc1 | · | · | · | · | -6% | ·
COC(=O)C1=C(C)N(Cc2ccc3c(c2)OCO3)C(=O)C1 | -3% | -1% | 0% | -6 | 8% | -9
O=C(NCc1ccccc1)NC1CCS(=O)(=O)C1 (stereo unspecified) | 9% | 12% | 5% | 0 | 0% | 37
O=C(Nc1scc(-c2ccccc2)c1C(=O)O)c1ccco1 | -15% | 31% | -3% | 31* | -41% | 63*
O=C(O)c1cccc(COc2ccc(CO)cc2Cl)c1 | 0.21µM* | ? | 22% | 6 | 0% | -5
C[n+]1cc(-c2ccccc2)n2c1CCCCC2 | ? | 1.7µM* | · | 3 | -11% | -10
Cc1ccsc1C(=O)OCC(=O)NCCC1=CCCCC1 | 28% | i | 1% | 22* | -1% | 35
Cc1cc(C)n2ncc(/C(N)=N/OC(=O)c3ccccc3F)c2n1 | 190% | 92% | 0% | 25* | -4% | 50*
NC(=Nc1ccccc1)Nc1ccccc1 | -1% | ? | -10% | -2 | 2% | -11
Cc1cnc(C(=O)Nc2ccc(C)c(S(=O)(=O)N3CCCCCC3)c2)cn1 | ? | 0% | · | · | · | ·
C=C(C)COc1cc2oc(=O)c(CC(=O)N3C[C@H]4C[C@@H](C3)c3cccc(=O)n3C4)c(C)c2cc1Cl | -17% | 10µM* | 8% | -2 | 11% | -9
O=C(CN1C(=O)S/C(=C/c2ccncc2)C1=O)Nc1ccccc1 | -4% | ? | · | 0 | -4% | -3
C#CCOCCOCCOCCNc1nc(N2CCN(C(=O)Cn3cc(CCCCN)nn3)CC2)nc(N2CCN(C(=O)[C@H](C(C)C)n3cc(CCO)nn3)CC2)n1 | 12% | 0% | -9% | -5 | -20% | -14
CCOc1ccc(-c2nnc(SCC(=O)N3CCOCC3)o2)cc1 | 30% | ? | 11% | 24* | -5% | 69*
COc1ccc(C)cc1NC(=O)CN1C(=O)C(=O)N(C2CCCC2)C1=O | -17% | -18% | · | · | · | ·
Cc1noc(C)c1C(=O)N1CCC2(CCN(C(=O)Nc3ccccc3)CC2)CC1 | · | · | 6% | · | · | ·
O=C(COC(=O)c1ccc(N2CCOCC2)c([N+](=O)[O-])c1)Nc1ccc2c(c1)OCO2 | 12% | 24% | 2% | -5 | 24% | 19
CCN(CC)CCNC(=O)c1cc2cc(Br)ccc2s1 | 55% | ? | 3% | 8 | · | -24
C=CCn1c(NCc2ccccc2)nc2ccccc21 | 42% | 70% | 6% | 16* | -18% | 51
Cc1nc(N2CCOCC2)c2nc(-c3ccccc3)n(CCCN(C)C)c2n1 | · | · | 0% | · | · | ·
O=C(Nc1ccc(F)cc1F)c1csc(-c2ccccc2)n1 | 26% | 43% | 1% | 24* | 1% | 70*
COc1ccc(-c2c(C)oc3c(CN4CCCCC4C)c(O)ccc3c2=O)cc1OC (stereo unspecified) | ? | 12µM* | 0% | -3 | -6% | -2
CCCCOc1ccc(NC(=O)CSc2cccc3cccnc23)cc1 | -10% | 3% | 0% | -3 | -12% | -8
